The source made the active and inactive calls. Unless noted, how the calls were made is not given here.
Columns and labels:
[1] = test system: Wnt5a (protein binding on small-molecule microarray); assay: Wnt5a binders on small-molecule microarray, primary screen, biophysical, 635/667 nm fluorescence (AID 1142); details: 635 nm fluorescence, higher = more signal;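 further: fluorescence read at 667 nm with signal to noise per printed feature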
[2] = cell viability in Huh7 cells, primary screen, cytotoxicity control for HCV replication inhibitor project, CellTiter-Glo luminescence, basal, 48 h (AID 1143); details: Huh7 HCV replicon, higher = more signal, called active from +8 up or from −8 down;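 further: Huh7 hepatoma cells carrying a hepatitis C replication reporter with no stimulus; test concentration not given here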
[3] = P. aeruginosa biofilm formation inhibitors, primary screen, PAO1 strain, BacTiter-Glo luminescence, LB-PBS (AID 1144); details: 12 h, higher = more signal
[4] = CREB reporter modulators without forskolin, primary screen, cell-based, PC12, CRE-LacZ reporter, unstimulated (AID 1145); details: no forskolin, luminescence, 4.5 h, higher = more signal, called active from +8 up or from −8 down
[5] = CREB reporter modulators under forskolin, primary screen, cell-based, PC12, CRE-LacZ reporter, forskolin-stimulated (AID 1146); details: luminescence, 4.5 h, higher = more signal, called active from +8 up or from −8 down;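 further: PC12 cells with 6xCRE LacZ reporter stimulated by forskolin 10 µM; beta-galactosidase reporter signal reflecting CREB driven transcription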
[6] = target: Streptavidin (Streptomyces avidinii) (UniProt P22629); assay: streptavidin binders on small-molecule microarray, primary screen, artefact control for SMM compound annotation, biophysical, 635/667 nm fluorescence (AID 1147); details: streptavidin binding, higher = more signal;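 further: signal reflects streptavidin binding to arrayed compounds as a control protein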
Sequence of Streptavidin (Streptomyces avidinii) (P22629 whole entry, looked up): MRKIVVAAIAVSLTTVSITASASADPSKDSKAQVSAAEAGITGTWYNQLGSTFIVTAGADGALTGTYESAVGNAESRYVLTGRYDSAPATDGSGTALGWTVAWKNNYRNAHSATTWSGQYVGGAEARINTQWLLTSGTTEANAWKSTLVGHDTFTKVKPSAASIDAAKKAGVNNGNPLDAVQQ

[7] = small-molecule binders of probe aInhba, primary screen, biochemical, small-molecule microarray, 635/667 nm fluorescence (AID 1148); details: higher = more signal;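 further: score merges 667nm spot fluorescence with signal-to-noise for antibody binding to printed compounds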
Torsin-1A (Homo sapiens) [8] = target: Torsin-1A (Homo sapiens) (UniProt O14656); assay: torsin A binders from cell lysate, primary screen, small-molecule microarray, wild-type, 635/667 nm (AID 1149); details: COS7 hTOR1A-WT lysate, 635 nm fluorescence, higher = more signal
Sequence of Torsin-1A (Homo sapiens) (O14656 whole entry, looked up): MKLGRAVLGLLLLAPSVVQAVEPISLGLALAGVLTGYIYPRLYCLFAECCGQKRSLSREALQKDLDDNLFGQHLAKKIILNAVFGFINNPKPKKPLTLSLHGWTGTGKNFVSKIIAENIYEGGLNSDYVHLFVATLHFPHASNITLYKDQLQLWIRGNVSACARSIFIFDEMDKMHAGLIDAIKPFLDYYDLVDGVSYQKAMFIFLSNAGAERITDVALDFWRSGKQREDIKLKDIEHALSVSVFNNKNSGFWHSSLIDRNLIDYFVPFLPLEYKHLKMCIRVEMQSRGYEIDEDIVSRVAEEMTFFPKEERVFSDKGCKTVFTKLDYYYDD

Torsin-1A (Homo sapiens) [9] = target: Torsin-1A (Homo sapiens) (UniProt O14656); assay: small-molecule binders of mutant TOR1A in lysate, primary screen, cell lysate, small-molecule microarray, COS7 lysate, 635/667 nm fluorescence (AID 1150); details: COS7 hTOR1A mutant lysate, 635 nm fluorescence, higher = more signal;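 further: score pools 667 nm emission and signal to noise measuring lysate protein binding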
[10] = test system: Sonic hedgehog protein (Shh); assay: small-molecule binders of Shh protein, primary screen, biochemical, small-molecule microarray, 635/667 nm fluorescence (AID 1151); details: small-molecule microarray binding, 635 nm fluorescence; higher = more signal;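 further: Shh protein binding to compounds spotted on small-molecule microarray slides; score combines spot fluorescence intensity with signal-to-noise across triplicate slides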
[11] = E. coli DRC41 culture turbidity changes, primary screen, E. coli filamentation inducer project, strain DRC41, OD650, 48 h (AID 1152);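 further: E. coli MC1000 strain DRC41 lacking acrAB efflux pump and sulA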; details: E. coli DRC41 (acrAB sulA), higher = more signal, called active from +8 up or from −8 down
[12] = small-molecule binders of probe aLefty1, primary screen, biochemical, small-molecule microarray, 635/667 nm fluorescence (AID 1153); details: higher = more signal;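 further: score merges spot fluorescence with signal-to-noise ratio from the scanned slide images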
[13] = PSAC antagonists in infected red cells, primary screen, cell-based, P. falciparum Indochina, OD700, 1 h (AID 1154); details: P. falciparum Indochina infected RBC osmotic lysis, higher = more signal, called active from +8 up or from −8 down
[14] = PSAC antagonists in infected red cells, primary screen, cell-based, P. falciparum Indochina, OD700, 2 h (AID 1155);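 further: lysis reports solute entry through the parasite surface anion channel PSAC; channel blockers reduce lysis of infected cells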; details: P. falciparum Indochina infected erythrocytes, osmotic lysis OD700; higher = more signal, called active from +8 up or from −8 down
[15] = osmotic lysis modulators in infected erythrocytes, primary screen, PSAC antagonist project, cell-based, P. falciparum Indochina, OD700, 3 h (AID 1156); details: higher = more signal, called active from +8 up or from −8 down
[16] = PSAC antagonists in infected red cells, primary screen, cell-based, P. falciparum Indochina, OD700, 18 h (AID 1157); details: P. falciparum Indochina infected erythrocytes, osmotic lysis OD700, 18 h; higher = more signal, called active from +8 up or from −8 down
[17] = modulators of S6 phosphorylation in cells, primary screen, cell-based, A549, cytoblot, luminescence, serum-stimulated (AID 1158); details: A549 phospho-S6 cytoblot, 5 h, higher = more signal;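 further: serum-stimulated A549 lung adenocarcinoma cells; signal is phosphorylated S6 detected by cytoblot immunostaining with HRP secondary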
[18] = target: NADPH oxidase 2 (Homo sapiens) (UniProt P04839); assay: NOX2-dependent H2O2 signal modulators, primary screen, NOX inhibitor project, cell-based, HEK293-NOX2, PMA-stimulated, Amplex Red fluorescence (AID 1159); details: 45 min, higher = more signal, called active from +8 up or from −8 down; further: test concentration not given here
Sequence of NADPH oxidase 2 (Homo sapiens) (P04839 whole entry, looked up): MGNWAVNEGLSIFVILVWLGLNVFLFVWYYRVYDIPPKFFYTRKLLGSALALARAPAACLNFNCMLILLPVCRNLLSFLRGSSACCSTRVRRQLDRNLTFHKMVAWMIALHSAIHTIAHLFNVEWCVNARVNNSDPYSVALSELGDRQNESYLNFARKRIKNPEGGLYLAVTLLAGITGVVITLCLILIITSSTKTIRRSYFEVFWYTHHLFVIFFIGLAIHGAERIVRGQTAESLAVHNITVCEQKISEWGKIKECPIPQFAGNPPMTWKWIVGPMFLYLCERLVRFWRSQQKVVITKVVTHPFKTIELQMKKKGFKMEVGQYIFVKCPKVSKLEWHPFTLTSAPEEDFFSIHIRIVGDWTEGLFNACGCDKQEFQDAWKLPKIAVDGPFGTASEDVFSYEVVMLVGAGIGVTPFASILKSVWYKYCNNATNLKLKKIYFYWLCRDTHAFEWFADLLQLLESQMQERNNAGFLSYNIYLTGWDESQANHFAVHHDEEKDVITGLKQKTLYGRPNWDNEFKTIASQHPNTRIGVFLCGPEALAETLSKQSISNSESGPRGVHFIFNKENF

[19] = target: NADPH oxidase 4 (Homo sapiens) (UniProt Q9NPH5); assay: NOX4-dependent H2O2 signal modulators, primary screen, NOX inhibitor project, cell-based, HEK293-NOX4, tetracycline-induced, Amplex Red fluorescence (AID 1160); details: 45 min, higher = more signal, called active from +8 up or from −8 down
Sequence of NADPH oxidase 4 (Homo sapiens) (Q9NPH5 whole entry, looked up): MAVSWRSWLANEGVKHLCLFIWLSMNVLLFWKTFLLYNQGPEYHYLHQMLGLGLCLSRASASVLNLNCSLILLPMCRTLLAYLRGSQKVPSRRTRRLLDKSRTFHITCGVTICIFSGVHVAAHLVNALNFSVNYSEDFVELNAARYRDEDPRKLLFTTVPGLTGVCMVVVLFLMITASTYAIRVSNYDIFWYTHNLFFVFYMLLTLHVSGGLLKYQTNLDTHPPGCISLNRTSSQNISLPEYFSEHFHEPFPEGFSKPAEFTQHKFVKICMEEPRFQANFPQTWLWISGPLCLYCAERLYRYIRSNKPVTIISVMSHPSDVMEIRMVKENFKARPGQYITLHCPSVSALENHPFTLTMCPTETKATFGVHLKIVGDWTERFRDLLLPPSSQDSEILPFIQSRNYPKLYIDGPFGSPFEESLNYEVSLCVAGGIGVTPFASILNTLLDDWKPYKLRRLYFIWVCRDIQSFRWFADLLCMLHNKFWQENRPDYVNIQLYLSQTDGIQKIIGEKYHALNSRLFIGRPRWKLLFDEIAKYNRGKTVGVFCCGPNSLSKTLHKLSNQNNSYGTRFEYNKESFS

[20] = target: NADPH oxidase 5 (Homo sapiens) (UniProt Q96PH1); assay: NOX5-dependent H2O2 signal modulators, primary screen, NOX inhibitor project, cell-based, HEK293-NOX5, Amplex Red fluorescence (AID 1161); details: HEK293-NOX5, ionomycin, 45 min, higher = more signal
Sequence of NADPH oxidase 5 (Homo sapiens) (Q96PH1 whole entry, looked up): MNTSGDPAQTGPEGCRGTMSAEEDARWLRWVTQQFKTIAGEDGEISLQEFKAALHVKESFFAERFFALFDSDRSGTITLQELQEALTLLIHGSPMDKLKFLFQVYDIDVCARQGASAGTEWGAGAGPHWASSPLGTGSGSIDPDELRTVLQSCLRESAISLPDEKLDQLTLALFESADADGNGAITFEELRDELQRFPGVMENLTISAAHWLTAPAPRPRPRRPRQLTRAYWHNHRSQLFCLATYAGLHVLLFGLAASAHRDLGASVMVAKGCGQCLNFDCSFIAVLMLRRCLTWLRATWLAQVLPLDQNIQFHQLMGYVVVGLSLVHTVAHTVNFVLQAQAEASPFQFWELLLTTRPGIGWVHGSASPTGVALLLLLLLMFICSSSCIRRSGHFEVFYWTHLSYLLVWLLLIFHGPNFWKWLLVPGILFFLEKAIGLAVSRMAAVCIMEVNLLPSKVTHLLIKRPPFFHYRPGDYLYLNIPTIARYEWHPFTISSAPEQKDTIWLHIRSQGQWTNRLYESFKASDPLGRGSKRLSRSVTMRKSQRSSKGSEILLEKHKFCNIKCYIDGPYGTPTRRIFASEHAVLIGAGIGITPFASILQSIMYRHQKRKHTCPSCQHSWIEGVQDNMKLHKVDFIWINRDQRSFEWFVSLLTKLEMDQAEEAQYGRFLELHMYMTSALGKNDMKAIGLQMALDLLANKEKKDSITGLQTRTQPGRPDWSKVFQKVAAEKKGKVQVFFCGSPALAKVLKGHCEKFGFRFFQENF

SMILES	composite z-score [1]	z-score [2]	z-score [3]	z-score [4]	z-score [5]	composite z-score [6]	composite z-score [7]	composite z-score (Torsin-1A (Homo sapiens) [8])	composite z-score (Torsin-1A (Homo sapiens) [9])	composite z-score [10]	z-score [11]	composite z-score [12]	z-score [13]	z-score [14]	z-score [15]	z-score [16]	z-score [17]	z-score [18]	z-score [19]	z-score [20]
COCCCNC(=O)[C@]1(Cc2ccccc2CN=[N+]=[N-])N=C(c2ccc(OCCCO)cc2)O[C@@H]1c1ccccc1CN=[N+]=[N-]	0.471	-4.04 (inactive)	1.06 (inactive)	0.969 (inactive)	-1.02 (inactive)	1.23	0.648	0.883	0.721	-0.256	-0.279 (inactive)	0.861	28.8 (active)	21.5 (active)	1.72 (inactive)	2.09 (inactive)	0.953	-0.983 (inactive)	-0.00869 (inactive)	-0.84
CC(C)(C)OC(=O)CC[C@]1(C(=O)O)COC(c2ccc(OCCCO)cc2)=N1	-0.0943	0.61 (inactive)	0.178 (inactive)	0.694 (inactive)	0.506 (inactive)	0.142	-0.0589	0.676	1.08	-2.07	-0.283 (inactive)	0.126	2.54 (inactive)	-0.0827 (inactive)	0.091 (inactive)	0.0515 (inactive)	-0.426	0.0212 (inactive)	0.624 (inactive)	0.487
Cc1ccc(S[C@]2(C(=O)O)CC(=O)N(Cc3ccccc3C(F)(F)F)[C@@H]2c2ccc(CO)cc2)cc1	-0.297	0.455 (inactive)	0.231 (inactive)	0.0279 (inactive)	-0.369 (inactive)	-0.655	-0.113	0.0183	1.46	-1.1	0.281 (inactive)	-0.109	4.63 (inactive)	0.388 (inactive)	0.0934 (inactive)	0.231 (inactive)	-0.854	0.375 (inactive)	0.152 (inactive)	0.476
CCCC=C(CCC)[C@@H](NS(=O)(=O)c1ccccc1)c1ccc(C(F)(F)F)cc1	0.135	-1.21 (inactive)	0.514 (inactive)	0.0007 (inactive)	1.11 (inactive)	1.33	0.105	0.354	0.56	0.0898	-1.51 (inactive)	0.775	4.38 (inactive)	1.07 (inactive)	0.482 (inactive)	0.983 (inactive)	-0.0787	-0.818 (inactive)	-1.19 (inactive)	2.67
O=C(C=C(CC(O)c1cccc(Cl)c1)OCCF)OCCF (stereo not given)	-0.234	-3.1 (inactive)	0.117 (inactive)	0.481 (inactive)	-0.722 (inactive)	-0.0847	-0.267	-0.489	-0.167	-0.335	0.597 (inactive)	-0.0694	1.35 (inactive)	-0.385 (inactive)	-0.0116 (inactive)	-1.67 (inactive)	0.785	0.176 (inactive)	-0.15 (inactive)	0.305
O=C(CS)NCCCCCNC(=O)[C@@H]1C[C@@H]2C(=O)N3CCC[C@H]3C(=O)N2[C@@H]1c1ccc(O)cc1	0.257	-0.237 (inactive)	-0.78 (inactive)	-0.13 (inactive)	-0.862 (inactive)	-0.23	-0.0313	0.99	1.24	0.837	-0.391 (inactive)	0.109	2.25 (inactive)	0.508 (inactive)	-2.66 (inactive)	0.251 (inactive)	-0.244	0.927 (inactive)	0.313 (inactive)	-0.651
C=C(CCCC)/C(=C/C[C@@H](OC(=O)c1ccncc1)c1ccccc1OCCO)c1cc(C(=O)OC)ccc1OC	0.106	-2.02 (inactive)	0.0648 (inactive)	15.6 (active)	0.383 (inactive)	-0.36	-0.0047	0.622	1.1	1.4	0.504 (inactive)	0.282	28 (active)	17.5 (active)	3.94 (inactive)	2.07 (inactive)	0.761	1.08 (inactive)	-0.25 (inactive)	-1.62
[N-]=[N+]=NCc1ccccc1C[C@]1(C(=O)NCCN2CCOCC2)N=C(c2ccc(OCCCO)cc2)O[C@H]1c1ccccc1	0.461	-4.59 (inactive)	-1.63 (inactive)	1.11 (inactive)	-0.838 (inactive)	-0.0127	0.364	1.39	0.531	1.1	0.158 (inactive)	0.428	12.7 (active)	1.83 (inactive)	1.14 (inactive)	1.11 (inactive)	0.378	-1.77 (inactive)	-0.0953 (inactive)	-1.19
CC(C)C[C@@H]1NC(=O)[C@@]23C(=O)N[C@@H](Cc4ccccc4)C2[C@H](C)[C@@]2(C)O[C@H]2C3/C=C/C/C=C\CNC(=O)[C@@H]2CCCN2C1=O (stereo not given in full)	-0.0917	-0.577 (inactive)	0.595 (inactive)	1.12 (inactive)	-0.2 (inactive)	-0.767	0.0051	0.249	0.0725	0.468	-0.797 (inactive)	-0.234	0.918 (inactive)	0.182 (inactive)	-0.551 (inactive)	0.01 (inactive)	0.226	0.593 (inactive)	1.14 (inactive)	0.579
C=CC[C@]1(C(=O)N2CCOCC2)N=C(c2ccc(OCCCO)cc2)O[C@H]1c1ccccc1CN=[N+]=[N-]	0.662	-3.25 (inactive)	0.112 (inactive)	3.51 (inactive)	-0.745 (inactive)	1.06	0.455	0.689	1.1	0.871	0.434 (inactive)	0.483	27.9 (active)	23.1 (active)	3.57 (inactive)	1.89 (inactive)	-0.0698	1.4 (inactive)	0.226 (inactive)	-1.32
COC(=O)[C@@]1(Cc2ccc(F)cc2)[C@H]2c3cc(C(=O)N4CCCC4)n(Cc4ccccc4)c3C[C@H]2CN1C(=O)c1ccccc1	0.379	-3.69 (inactive)	0.195 (inactive)	-0.368 (inactive)	0.339 (inactive)	1.38	-0.0413	0.0257	0.72	-0.447	-1.25 (inactive)	0.216	4.64 (inactive)	0.899 (inactive)	2.65 (inactive)	1.26 (inactive)	0.178	-0.165 (inactive)	0.648 (inactive)	-1.48
CC(C)C(CO)N1C(=O)[C@@H]2[C@H]3C(=O)OCC=C[C@H]3OC23C=CCN(CCN2CCOCC2)C(=O)[C@@H]13 (stereo not given in full)	-0.406	0.29 (inactive)	2.66 (inactive)	1.01 (inactive)	1.25 (inactive)	-0.38	-0.128	-0.412	0.743	1.73	-0.706 (inactive)	-0.263	0.897 (inactive)	-0.136 (inactive)	0.675 (inactive)	0.0875 (inactive)	-0.679	1.26 (inactive)	0.258 (inactive)	2.02
COCCCNC(=O)[C@@]1(Cc2ccccc2CN=[N+]=[N-])N=C(c2ccc(OCCCO)cc2)O[C@H]1c1ccccc1N=[N+]=[N-]	1.08	-4.47 (inactive)	-0.867 (inactive)	-0.207 (inactive)	-0.834 (inactive)	1.37	0.786	0.0556	0.516	0.341	2.51 (inactive)	0.0643	36.4 (active)	30.8 (active)	2.72 (inactive)	3.1 (inactive)	-0.0478	0.0139 (inactive)	1.3 (inactive)	-1.31
CC(C)=CCCC(C)=CC(O)C1C=CC2C(=O)N(c3ccccc3)C(=O)C2N1Nc1ccc([N+](=O)[O-])cc1 (stereo not given)	0.0504	-1.72 (inactive)	-0.322 (inactive)	0.323 (inactive)	-0.0578 (inactive)	2.06	0.077	0.383	1.12	0.821	-1.41 (inactive)	-0.131	8.34 (active)	2.3 (inactive)	1.04 (inactive)	1.44 (inactive)	-0.563	-0.381 (inactive)	-3.41 (inactive)	-0.516
CCCNC(=O)[C@@H]1c2ccccc2C(=O)N(CC23CC4CC(CC(C4)C2)C3)[C@H]1c1ccc(CO)cc1	0.435	-4.68 (inactive)	-0.929 (inactive)	0.764 (inactive)	-0.517 (inactive)	0.673	-0.118	0.92	-0.0207	1.05	-0.59 (inactive)	0.376	2.45 (inactive)	0.79 (inactive)	1.88 (inactive)	0.276 (inactive)	0.171	0.717 (inactive)	-1.2 (inactive)	-2.76
COC(=O)[C@@]1(Cc2ccccc2)[C@H]2c3cc(C(=O)N4CCCC4)n(Cc4ccc(OC(F)(F)F)cc4)c3C[C@H]2CN1C(=O)c1ccccc1	1.01	-2.44 (inactive)	0.0853 (inactive)	2.49 (inactive)	2.25 (inactive)	1.64	1.08	-0.429	0.969	-1.44	-2.11 (inactive)	0.592	3.6 (inactive)	1.2 (inactive)	1.01 (inactive)	1.35 (inactive)	-0.366	0.828 (inactive)	1.34 (inactive)	0.914
CCOC(=O)C[C@H]1[C@H](OC(=O)Cc2ccc3c(c2)OCO3)[C@@H](NC(=O)c2ccccc2)c2cc(OCCCO)ccc2N1C(=O)c1ccccc1	-0.0373	-0.363 (inactive)	-0.669 (inactive)	0.512 (inactive)	0.484 (inactive)	0.243	-0.128	0.0229	0.403	0.85	1.7 (inactive)	-0.103	1.05 (inactive)	0.396 (inactive)	-0.707 (inactive)	-0.281 (inactive)	0.149	0.366 (inactive)	0.759 (inactive)	0.322

Reference: PubChem BioAssay
